Compounds with a hit are over-represented: about 3.7% of the library has one in this group of screens.
ATXN viability: reduces viability in counter-screen for ATXN expression inhibitors; Potency, µM (top dose mostly 56.7 µM), usual class: cytotoxic; hit rate 0.49% among 400,000; AID 651635; S2 cells (HEK-293 line with an ATXN2-luciferase reporter) viability, CellTiter-Fluor protease fluorescence, 24 h; note: nearly all actives have a fitted effect of over 40% in size
GLP1R inv ag: acts as inverse agonist at human GLP-1 receptor. P43220. HEK293 GLP-1R CRE-luciferase, luminescence, 24 h; GLP-1R form is constitutively active. Potency, µM (top dose mostly 38.3 µM), inactives show at the highest dose activity change, negative = inhibition, hits mostly inhibitors. hit rate 1.6% among 410,000; note: % is set by controls: 0 for no effect and ±100 for the full control effect; nearly all actives have a fitted effect of over 55% in size
Target sequence (P43220 whole entry, looked up): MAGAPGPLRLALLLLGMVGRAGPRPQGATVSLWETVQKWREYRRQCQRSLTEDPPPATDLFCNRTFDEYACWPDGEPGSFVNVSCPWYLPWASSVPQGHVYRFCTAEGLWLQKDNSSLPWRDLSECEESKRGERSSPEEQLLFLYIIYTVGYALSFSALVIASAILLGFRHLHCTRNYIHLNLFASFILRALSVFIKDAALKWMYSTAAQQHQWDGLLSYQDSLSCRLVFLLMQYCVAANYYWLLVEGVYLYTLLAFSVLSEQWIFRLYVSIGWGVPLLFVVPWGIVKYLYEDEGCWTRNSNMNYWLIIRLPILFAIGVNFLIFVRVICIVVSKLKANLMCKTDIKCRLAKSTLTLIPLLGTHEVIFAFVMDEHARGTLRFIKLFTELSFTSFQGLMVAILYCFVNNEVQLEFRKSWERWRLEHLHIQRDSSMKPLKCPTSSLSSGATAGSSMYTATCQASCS
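Luminescence readout: a drop in cAMP-driven luciferase signal flags inverse agonism at a constitutively active GLP-1R stably expressed in HEK293. Compound exposure lasted 24 hr at 37 deg C, 5% CO2.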
TGFb inhibitor: TGF-b pathway inhibition | HepG2 CAGA-GFP TGF-b/SMAD3 reporter, GFP fluorescence, 18 h; TGF-beta stimulated, 500 pg/mL final | hit rate 1.2% among 410,000 | Potency, µM (top dose mostly 46.1 µM), for the others: top-dose activity, negative = inhibition, usual class: inhibitors | AID 588855; note: % is set by controls: 0 for no effect and ±100 for the full control effect; nearly all actives have a fitted effect of over 65% in size
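Cell-based qHTS in HEPG2 carrying a CAGA-GFP Smad reporter; compounds added before 500 pg/mL final TGF-beta, 18 h incubation at 37 degrees C, GFP fluorescence quantified per cell by imaging cytometry.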
GLP1R ag: agonists of human GLP-1 receptor | HEK293 GLP-1R CRE-luciferase, luminescence, 4-6 h; cells express a hypersensitive GLP-1R form | Potency, µM (highest dose often 45.6 µM), for the others: top-dose activation, most hits filed as activators | hit rate 0.007% among 380,000; note: % of control where 0% means no effect
ATXN2 expr inh: ATXN2 expression inhibition. Potency, µM (top dose mostly 57 µM), for inactives: at the highest dose activity change, negative = inhibition, hits mostly inhibitors. hit rate 0.72% among 360,000. AID 1745845. HEK-293 ATXN2-luciferase reporter, luminescence, 24 h; note: % is set by controls: 0 for no effect and ±100 for the full control effect; nearly all actives have a fitted effect of over 55% in size
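qHTS (up to 57 uM final) was run with 24 h compound exposure of reporter cells at 37 °C. Each well was multiplexed: SteadyGlo luminescence measured ATXN2-luciferase expression after a fluorogenic Gly-Phe-AFC viability readout (25 uM final).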
HepG2 viability: HepG2 cytotoxicity, counter-screen for TGF-b inhibitors | hit rate 0.76% among 410,000 | Potency, µM (doses to about 46.1 µM), without a hit: top-dose activity change, negative = cytotoxicity, most hits filed as cytotoxic | HepG2 CAGA-GFP viability, ATP luminescence, 18 h | AID 588856
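CellTiter-Glo luminescence gave cytotoxicity after 18 hours at 37 degrees C. The cells were HepG2 CAGA-GFP in 1% FBS DMEM, stimulated with 500 pg/mL TGF-beta after compound addition. %Activity was normalised to no-cell wells (complete cell-killing) and DMSO (no toxicity), and curves were fitted and classified.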
An asterisk follows results filed as active. Calls come from the whole dose curve; as a rule, active = well fitted curve in the direction sought with a large enough effect; inconclusive = small, poorly fitted or top-dose-only effect, or another doubt; inactive = no such curve, though single readings can be large; an effect the other way counts as inactive or inconclusive. Potency is the fitted concentration of half-maximal effect.

How did Cc1csc2c(N3CCN(C(=O)NC(C)(C)C)CC3)ncnc12 do in these assays?
ATXN viability: inactive; GLP1R inv ag: 21.0%; TGFb inhibitor: inconclusive; GLP1R ag: 25.9%; ATXN2 expr inh: 0.0%; HepG2 viability: -20.7%

How did C=C1CCN(C(Cc2ccccc2)C(=O)NCc2ccc(Cl)cc2)S(=O)(=O)c2ccccc21 (stereo not drawn) do in these assays?
TGFb inhibitor: -12.0%; HepG2 viability: -2.0%

How did CCOc1cccc(CC(=O)N2CCc3c([nH]c4ccccc34)C2c2ccc(Cl)cc2)c1OCC (stereo not drawn) do in these assays?
GLP1R inv ag: 10µM*; TGFb inhibitor: -6.6%; HepG2 viability: 3.4%

How did CC(=O)Nc1ccc(C(=O)OCC(=O)N(c2ccccc2)C2CCS(=O)(=O)C2)cc1 (stereo not drawn) do in these assays?
ATXN viability: inconclusive; GLP1R inv ag: 3.6%; TGFb inhibitor: -3.9%; GLP1R ag: -0.1%; HepG2 viability: 0.6%

How did CC(/C=N/NC(=O)c1nnn(-c2nonc2N)c1CN1CCCCC1)=C\c1ccccc1 do in these assays?
ATXN viability: inactive; GLP1R inv ag: inconclusive; TGFb inhibitor: inconclusive; GLP1R ag: 3.6%; ATXN2 expr inh: -24.9%; HepG2 viability: -25.2%

Results for O=C1CSc2ccc(C(=O)Nc3cccc(S(=O)(=O)Nc4ccc(Br)cc4)c3)cc2N1 ?
ATXN viability: inconclusive; GLP1R inv ag: inconclusive; TGFb inhibitor: 12.6µM*; GLP1R ag: -0.3%; HepG2 viability: 15.8µM*

How did O=S(=O)(c1ccc2ccccc2c1)N1CCN(C2CCN(Cc3ccccc3)CC2)CC1 do in these assays?
ATXN viability: inactive; GLP1R inv ag: -14.6%; TGFb inhibitor: -16.5%; GLP1R ag: -3.1%; ATXN2 expr inh: -25.9%; HepG2 viability: -22.6%

What do the screens show for `c1ccc(CNc2nc(NCc3ccccc3)c3ccccc3n2)cc1`?
GLP1R inv ag: inconclusive; TGFb inhibitor: inconclusive; GLP1R ag: -1.8%; ATXN2 expr inh: inconclusive; HepG2 viability: -111.7%

What do the screens show for `Cc1cccc(/C=C/C(=O)c2ccc(NC3=NCCCS3)cc2)c1`?
ATXN viability: 10µM*; GLP1R inv ag: inconclusive; TGFb inhibitor: inconclusive; GLP1R ag: -6.6%; HepG2 viability: -94.9%

What do the screens show for `O=C1c2ccccc2C(=O)N1c1cccc(N2C(=O)c3ccccc3C2=O)n1`?
TGFb inhibitor: -6.2%; HepG2 viability: 5.9%

How did N#Cc1cccc2c1-c1ccccc1/C2=N/NC(N)=S do in these assays?
ATXN viability: inconclusive; GLP1R inv ag: inconclusive; TGFb inhibitor: 5.01µM*; GLP1R ag: 13.5%; ATXN2 expr inh: -37.5%; HepG2 viability: 7.08µM*

Results for CCOC(=O)c1ccc(N2CCN(c3ccccc3OC)CC2)c(NC(=O)Nc2ccc(CC)cc2)c1 ?
GLP1R inv ag: 2.1%; TGFb inhibitor: 1.2%; HepG2 viability: -3.4%

Results for CC1Cc2ccccc2N1S(=O)(=O)c1nnc(NC(=O)c2ccccc2Br)s1 (stereo not drawn) ?
ATXN viability: inactive; GLP1R inv ag: 10µM*; TGFb inhibitor: inconclusive; ATXN2 expr inh: -12.7%; HepG2 viability: -48.6%

Results for S=C(NCCCc1cnc[nH]1)NCCCN(Cc1ccc(Cl)cc1)c1ccc(Br)cn1 ?
ATXN viability: 28.2µM*; TGFb inhibitor: inconclusive; GLP1R ag: -2.8%; ATXN2 expr inh: inconclusive; HepG2 viability: -98.0%

How did CCOc1ccc(S(=O)(=O)Nc2cc(SCC(=O)O)c(O)c3ccccc23)cc1 do in these assays?
ATXN viability: inconclusive; GLP1R inv ag: -22.5%; TGFb inhibitor: 5.01µM*; GLP1R ag: -3.1%; HepG2 viability: 12.6µM*

Results for CN(CC(=O)Nc1cc(Cl)cc(Cl)c1)Cc1cccs1 ?
ATXN viability: inactive; GLP1R inv ag: 12.6µM*; TGFb inhibitor: 2.7%; GLP1R ag: 14.6%; ATXN2 expr inh: -0.8%; HepG2 viability: -29.5%

What do the screens show for `O=C(CCl)N(c1ccccc1)c1ccccc1`?
GLP1R inv ag: inconclusive; TGFb inhibitor: inconclusive; GLP1R ag: 0.9%; ATXN2 expr inh: inconclusive; HepG2 viability: 11.2µM*

How did Cc1cc(N2CCN(c3ccc([N+](=O)[O-])c4cccnc34)CC2)c2ccccc2n1 do in these assays?
ATXN viability: inconclusive; GLP1R inv ag: -2.9%; TGFb inhibitor: inconclusive; GLP1R ag: 0.3%; ATXN2 expr inh: inconclusive; HepG2 viability: 3.16µM*

Results for O[C@@H]1C[C@H](c2ccc(Cl)cc2)N(Cc2cccs2)C[C@H]1n1cc(-c2ccc(F)cc2)nn1 ?
ATXN viability: inconclusive; GLP1R inv ag: inconclusive; TGFb inhibitor: -4.5%; GLP1R ag: 1.5%; ATXN2 expr inh: -14.1%; HepG2 viability: -17.7%

What do the screens show for `COc1ccc(NC(C)C(=O)Nc2ccc(C#N)cc2)cc1Cl` (stereo not drawn)?
ATXN viability: inactive; GLP1R inv ag: inconclusive; TGFb inhibitor: inconclusive; GLP1R ag: 3.7%; ATXN2 expr inh: -23.5%; HepG2 viability: -33.1%

Results for O[C@H]1C[C@H](c2ccccc2)N(Cc2cccs2)C[C@@H]1n1cc(-c2ccc(F)cc2)nn1 ?
ATXN viability: 31.6µM*; GLP1R inv ag: inconclusive; TGFb inhibitor: inconclusive; GLP1R ag: 2.6%; ATXN2 expr inh: 15.8µM*; HepG2 viability: 11.2µM*

What do the screens show for `CCNC(=O)[C@H]1CCCN1C(=O)[C@H](CCCN=C(N)N)NC(=O)[C@H](CC(C)C)NC(=O)[C@H](CC(C)C)NC(=O)[C@@H](Cc1ccc(O)cc1)NC(=O)[C@H](CO)NC(=O)[C@@H](Cc1c[nH]c2ccccc12)NC(=O)[C@H](Cc1cnc[nH]1)NC(=O)[C@@H]1CCC(=O)N1`?
GLP1R ag: -2.7%

Results for COc1cccc(CNC(=O)C(C)n2ccc3cc(S(=O)(=O)N4CCCCCC4)ccc32)c1 (stereo not drawn) ?
ATXN viability: inconclusive; GLP1R inv ag: 12.6µM*; TGFb inhibitor: -27.1%; GLP1R ag: 3.6%; ATXN2 expr inh: 0.1%; HepG2 viability: -25.8%

Results for O=C(Nc1ccccc1)C1=C[C@H](c2ccccc2)C[C@H](OCc2ccc(CO)cc2)O1 ?
ATXN viability: inactive; GLP1R inv ag: -16.1%; TGFb inhibitor: 3.9%; GLP1R ag: 21.1%; ATXN2 expr inh: 3.8%; HepG2 viability: -4.9%

What do the screens show for `O=S(=O)(c1ccccc1F)N1CCN(c2nc(-c3cccs3)nc3ccccc23)CC1`?
TGFb inhibitor: -13.7%; HepG2 viability: -27.9%

What do the screens show for `Cc1cc(NC(=O)Nc2ccc(Cl)c(Cl)c2)no1`?
ATXN viability: inactive; GLP1R inv ag: inconclusive; TGFb inhibitor: -9.5%; GLP1R ag: -6.6%; ATXN2 expr inh: 24.9%; HepG2 viability: -36.5%

Results for CCN1CCN(Cc2c(O)ccc3oc(C)c(C(=O)Nc4cccc(C(F)(F)F)c4)c23)CC1 ?
ATXN viability: inconclusive; GLP1R inv ag: inconclusive; TGFb inhibitor: inconclusive; ATXN2 expr inh: inconclusive; HepG2 viability: 12.6µM*

What do the screens show for `CCN(CC)C(=O)c1ccc(Nc2nnc(-c3ccc(C)c(S(=O)(=O)NC)c3)c3ccccc23)cc1`?
ATXN viability: inactive; GLP1R inv ag: inconclusive; TGFb inhibitor: 11.2µM*; ATXN2 expr inh: -15.2%; HepG2 viability: -82.3%
